Pf growth 96h: Primary qHTS for delayed death inhibitors of the malarial parasite plastid, 96 hour incubation | P. falciparum luciferase reporter growth, 96 h | Potency, µM (highest dose often 28.7 µM), for inactives: top-dose activity change, negative = inhibition, most hits filed as inhibitors | hit rate 6.9% among 320,000 | AID 504834, 2011; note: potency is the fitted concentration of half-maximal effect; % is set by controls: 0 for no effect and ±100 for the full control effect
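Two parasite generations (96 h, 37 C, 5% CO2) of compound exposure in infected erythrocytes (0.05% parasitemia, 2% hematocrit). Luciferase-reporter P. falciparum; decreased luminescence indicates inhibited growth, aimed at apicoplast-acting delayed death.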
Shiga toxin inh: A qHTS for Small Molecule Inhibitors of Shiga Toxin; Vero cells, Shiga toxin protein synthesis inhibition reporter; inhibition, % at 38.7 µM; hit rate 9.2% among 290,000; AID 2315, 2010; in the data active = inhibition mostly above about 28%, no sharp cut-off; inactive = mostly below about 43%; note: 0% is about no effect
CHX counter: Cycloheximide Counterscreen for Small Molecule Inhibitors of Shiga Toxin; max response, %; AID 2314, 2010; hit rate 12% among 300,000; cell reporter, cycloheximide protein synthesis inhibition counterscreen; in the data active = max response mostly above about 13%, no sharp cut-off; inactive = mostly below about 14%; note: read at 38.3 µM for the half of the compounds with a filed dose; 0% is about no effect
NS1 function inh: qHTS Assay for Inhibitors of Influenza NS1 Protein Function; Potency, µM (highest dose often 46.1 µM), for inactives: top-dose activity, positive = more growth; hit rate 0.4% among 270,000; calls by dose curve; note: potency is the fitted concentration of half-maximal effect; actives are rising curves; nearly all actives have a fitted effect of over 50% in size
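S. cerevisiae expressing influenza A NS1, grown in glucose, washed, then diluted 1:100 into pH 6.0 -URA galactose medium with 23 nl compound. Growth recovery read as OD600; NS1-free strain serves as control.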
Pf growth 48h: Primary qHTS for delayed death inhibitors of the malarial parasite plastid, 48 hour incubation. hit rate 5.9% among 310,000. Potency, µM (highest dose often 28.7 µM), for the others: top-dose activity change, negative = inhibition, usual class: inhibitors. P. falciparum luciferase growth in erythrocytes, 48 h. AID 504832, 2011; note: potency is the fitted concentration of half-maximal effect; % is set by controls: 0 for no effect and ±100 for the full control effect
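Luminescence readout; reporter = integrated firefly luciferase in P. falciparum. RBC culture at 2% hematocrit, 0.1% parasitemia final, 37 C/5% CO2; decreased signal taken as growth inhibition.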
Sm TGR block: qHTS Assay for the Inhibitors of Schistosoma Mansoni Peroxiredoxins; Potency, µM (doses to about 114 µM), inactives show at the highest dose activity change, negative = inhibition, actives largely listed as inhibitors; purified TGR, DTNB reduction, TNB absorbance 405 nm; hit rate 3% among 360,000; Schistosoma mansoni thioredoxin glutathione reductase (TGR), Q962Y6; AID 485364, 2010; note: potency is the fitted concentration of half-maximal effect; % is set by controls: 0 for no effect and ±100 for the full control effect; nearly all actives have a fitted effect of over 60% in size
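Kinetic colorimetric format: TGR-catalysed, NADPH-driven DTNB reduction monitored via TNB absorbance. Enzyme dispensed at 20 nM; compound exposure 15 min at room temperature before reaction start.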
* hit, by the source's call; [ ] = another dose, or the depositor's remark. The list is not random: actives were taken first. Their share in the collection is about 21%. Unless noted, calls come from the whole dose curve; as a rule, active = well fitted curve in the direction sought with a large enough effect; inconclusive = small, poorly fitted or top-dose-only effect, or another doubt; inactive = no such curve, though single readings can be large; an effect the other way counts as inactive or inconclusive.

Results for Cc1ccc(S(=O)(=O)N2[C@@H](c3cccc(Cl)c3)C(C(=O)O)=CC[C@H]2c2ccc(C(C)C)cc2)cc1 ?
Pf growth 96h: 57%; Pf growth 48h: -25%; Sm TGR block: -15%

What do the screens show for `COc1ccc(N2CCN(CCS(=O)(=O)c3cc(Cl)ccc3Cl)CC2)cc1`?
Pf growth 96h: -12%; Pf growth 48h: inconclusive; Sm TGR block: -10%

What do the screens show for `COc1ccc(C)c2sc(NC(=O)C3=COCCO3)nc12`?
Pf growth 96h: 161%; Shiga toxin inh: 27*; CHX counter: 12*; NS1 function inh: -1%; Pf growth 48h: 96%; Sm TGR block: 0%

How did FC(F)(F)c1cc(-c2ccccc2)nc2cc(-c3ccccc3)nn12 do in these assays?
Sm TGR block: -1%

How did CCOC(=O)CNC(=O)CSc1ccc(-c2nc3ccccc3[nH]2)cn1 do in these assays?
Pf growth 96h: 35%; Shiga toxin inh: 5; CHX counter: 3; NS1 function inh: -2%; Pf growth 48h: 28%; Sm TGR block: -15%

How did Cc1nc2sc(C)c(C)c2c(=O)o1 do in these assays?
Pf growth 96h: -26%; Shiga toxin inh: -9; CHX counter: -3; NS1 function inh: -5%; Pf growth 48h: 1%; Sm TGR block: -2%

What do the screens show for `Fc1cccc2sc(N3CCOCC3)nc12`?
Pf growth 96h: inconclusive; Shiga toxin inh: 52*; CHX counter: 15*; NS1 function inh: 1%; Pf growth 48h: 41%; Sm TGR block: -4%

How did Cc1c(O)ccc(NC(=O)/C=C/c2ccccc2)c1C do in these assays?
Pf growth 96h: inconclusive; Shiga toxin inh: 48*; CHX counter: 12; NS1 function inh: -2%; Pf growth 48h: 13%; Sm TGR block: 5%

What do the screens show for `O=C(Nc1ncc([N+](=O)[O-])s1)c1ccccc1Br`?
Pf growth 96h: inconclusive; Shiga toxin inh: 65*; CHX counter: 50*; NS1 function inh: -118%; Pf growth 48h: 14%; Sm TGR block: inconclusive

How did O=C(NCc1nc(-c2ccc(Cl)cc2)no1)c1ccco1 do in these assays?
Pf growth 96h: inconclusive; Shiga toxin inh: 5; CHX counter: 11; NS1 function inh: -4%; Pf growth 48h: 43%; Sm TGR block: -13%

Results for Cc1ccc(N2C(=O)NC(=O)C3(Cc4ccccc4N4CCCC43)C2=O)cc1 (stereo unspecified) ?
Pf growth 96h: inconclusive; Shiga toxin inh: -4; CHX counter: -3; NS1 function inh: inconclusive; Pf growth 48h: -27%; Sm TGR block: -24%

Results for COc1ccc(S(=O)(=O)Nc2cc3[nH]c(=O)oc3cc2C)cc1 ?
Pf growth 96h: 8.3µM*; Shiga toxin inh: -8; CHX counter: 1; NS1 function inh: 7%; Pf growth 48h: 17%; Sm TGR block: -11%

Results for COc1ccc(CCNc2ncnc3[nH]ncc23)cc1OC ?
Pf growth 96h: 15µM*; Shiga toxin inh: -9; CHX counter: 8; NS1 function inh: 8%; Pf growth 48h: 3%; Sm TGR block: 5%

What do the screens show for `CCOc1ccc(NC(=O)c2ccc(CN3CCc4ccccc4C3)cc2)cc1`?
Pf growth 96h: 5.2µM*; Shiga toxin inh: 2; CHX counter: 1; NS1 function inh: 14%; Pf growth 48h: -10%; Sm TGR block: 0%

How did Cc1ccnc(SCC(=O)c2ccc(Br)s2)n1 do in these assays?
Pf growth 96h: 6%; Shiga toxin inh: 37; CHX counter: 36*; Pf growth 48h: 36%; Sm TGR block: 26%

What do the screens show for `CCOC(=O)c1c(C)nc2ccccc2c1-c1ccccc1`?
Pf growth 96h: -19%; Shiga toxin inh: -11; CHX counter: -4; NS1 function inh: -31%; Pf growth 48h: 3%; Sm TGR block: 1%

Results for COc1ccc(-c2cc(C(=O)Nc3ccc(C#N)cc3)no2)cc1 ?
Sm TGR block: 11%

What do the screens show for `COc1ccc(C(=O)N2CCCC(c3nc(-c4ccc(OC)c(OC)c4)no3)C2)c(OC)c1` (stereo unspecified)?
Pf growth 96h: -4%; Shiga toxin inh: -10; CHX counter: -2; NS1 function inh: -51%; Pf growth 48h: inconclusive; Sm TGR block: -16%

What do the screens show for `Cc1ccccc1OCC(O)Cn1c(=N)n(CCN2CCCCC2)c2ccccc21` (stereo unspecified)?
Sm TGR block: 1%

Results for COCCn1c(C)cc(C(=O)COC(=O)c2ccc([N+](=O)[O-])o2)c1C ?
Pf growth 96h: 2%; Shiga toxin inh: 123*; CHX counter: 46*; Pf growth 48h: 34%; Sm TGR block: 35µM*

How did Cc1ccccc1N1CCN(C(=S)c2ccc(-c3cccc([N+](=O)[O-])c3)o2)CC1 do in these assays?
Pf growth 96h: inconclusive; Shiga toxin inh: 36; CHX counter: 8; Pf growth 48h: 10µM*; Sm TGR block: -7%

How did Cc1nc2ccc(Cl)cc2nc(C)/c1=N\O do in these assays?
Pf growth 96h: 178%; Shiga toxin inh: 50; CHX counter: 28*; NS1 function inh: -65%; Pf growth 48h: 36%; Sm TGR block: inconclusive

What do the screens show for `O=P(CCCCCCCCCP(=O)(c1ccccc1)c1ccccc1)(c1ccccc1)c1ccccc1`?
Shiga toxin inh: -26; CHX counter: 3; NS1 function inh: -83%; Pf growth 48h: 1.3µM*; Sm TGR block: 4%

What do the screens show for `COCCn1c(SCCCc2ccccc2)nc2c1c(=O)[nH]c(=O)n2C`?
Pf growth 96h: -7%; Shiga toxin inh: -9; CHX counter: -4; NS1 function inh: -57%; Pf growth 48h: inconclusive; Sm TGR block: -5%

How did CCC1CCCCN1CC(=O)c1c(C)[nH]c2ccc(OC)cc12 (stereo unspecified) do in these assays?
Pf growth 96h: 7%; Shiga toxin inh: -3; CHX counter: -3; NS1 function inh: -3%; Pf growth 48h: -13%; Sm TGR block: inconclusive

How did COc1ccc(NC(=O)N2CCc3ccccc3C2)cc1 do in these assays?
Pf growth 96h: inconclusive; Shiga toxin inh: 78*; CHX counter: 63*; NS1 function inh: -19%; Pf growth 48h: 0%; Sm TGR block: 8%

Results for O=C(NC(Nc1ncc(S(=O)(=O)c2ccc([N+](=O)[O-])cc2)s1)(C(F)(F)F)C(F)(F)F)c1ccc(Cl)cc1 ?
Shiga toxin inh: -11; CHX counter: 8; NS1 function inh: -20%; Pf growth 48h: 9.3µM*; Sm TGR block: -16%

How did CCOC(=O)c1c(CCl)nc2ccccc2c1-c1ccccc1 do in these assays?
Pf growth 96h: 3%; Shiga toxin inh: -5; CHX counter: -1; NS1 function inh: 4%; Pf growth 48h: -1%; Sm TGR block: 25µM*
